# Results filed as inconclusive are left out. A call without a number means that no potency is given here. Active and inactive are the calls of the source. The call rests on the fitted dose curve; in most records, active means well fitted inhibition curve with a large enough effect; inconclusive means small, poorly fitted or top-dose-only effect; inactive means no such curve, though single readings can be large or run the other way.
# Tested on: Zika virus NS2B-NS3 protease (unlinked)
# Test: Optimization of GU AMC qHTS for Zika virus inhibitors: Unlinked NS2B-NS3 protease assay (AID 1347151); further: nearly all actives have a fitted effect of over 80% in size
# Conditions: recombinant ZIKV NS2B-NS3 protease, fluorogenic AMC substrate; series mostly up to 52.5 µM
# Method in brief: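 Fluorescence gain (340/450 nm) over 15 min at room temperature, ~20% conversion, gave percent inhibition fitted to a 4-parameter Hill equation; enzyme was unlinked NS2B-NS3 (25 nM final), pH 8.0 Tris buffer.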
# Potency means the concentration at half of the fitted maximal effect.
row,Compound,Potency
1,NNCCc1ccccc1,inactive
2,CNC[C@H](O)c1cccc(O)c1,inactive
3,OC(CCN1CCCCC1)(c1ccccc1)C1CC2C=CC1C2 (stereo not drawn),inactive
4,CC(=O)Oc1ccccc1C(=O)O,26.7 µM (active)
5,CC(C)(C)NCC(O)c1ccc(O)c(CO)c1 (stereo not drawn),inactive
6,NS(=O)(=O)c1cc2c(cc1Cl)NC=NS2(=O)=O,inactive
7,C1COC(NC(C2CC2)C2CC2)=N1,inactive
8,NC[C@H](O)c1ccc(O)c(O)c1,inactive
9,CCCC(CCC)C(=O)O,inactive
10,NC(=O)c1cnccn1,inactive
11,O=C1CCc2cc(OCCCCc3nnnn3C3CCCCC3)ccc2N1,inactive
12,Oc1ccc(C2CNCCc3c2cc(O)c(O)c3Cl)cc1 (stereo not drawn),16.8 µM (active)
13,O=C1CCC(N2C(=O)c3ccccc3C2=O)C(=O)N1 (stereo not drawn),inactive
14,c1ccc([C@H]2CN3CCSC3=N2)cc1,inactive
15,O=C(O)CCc1ccc(NCc2cccc(Oc3ccccc3)c2)cc1,inactive
16,C[C@]12CCC(=O)C=C1CC[C@@H]1[C@@H]2[C@@H](O)C[C@@]2(C)[C@H]1CC[C@]2(O)C(=O)CO,inactive
17,Cc1cccc(-c2[nH]c(C(C)(C)C)nc2-c2ccc3nccnc3c2)n1,inactive
18,Nc1ccc(S(=O)(=O)Nc2ccnn2-c2ccccc2)cc1,inactive
19,CCCc1nn(C)c2c(=O)[nH]c(-c3cc(S(=O)(=O)N4CCN(C)CC4)ccc3OCC)nc12,inactive
20,CC(C[N+](C)(C)C)OC(N)=O (stereo not drawn),inactive
21,CC(C)NCC(O)COc1ccc(COCCOC(C)C)cc1 (stereo not drawn),inactive
22,N[C@@H]1CONC1=O,inactive
23,N=c1nc(N2CCCCC2)cc(N)n1O,inactive
24,Cc1cc2c(C(C)C)c(O)c(O)c(C=O)c2c(O)c1-c1c(C)cc2c(C(C)C)c(O)c(O)c(C=O)c2c1O,0.377 µM (active)
25,Cc1ccc(N(CC2=NCCN2)c2cccc(O)c2)cc1,inactive
26,Cc1ccccc1C(OCCN(C)C)c1ccccc1 (stereo not drawn),inactive
27,CCOC(=O)N1CCC(=C2c3ccc(Cl)cc3CCc3cccnc32)CC1,inactive
28,O=C(O)COCCN1CCN(C(c2ccccc2)c2ccc(Cl)cc2)CC1 (stereo not drawn),inactive
